Where “and” joins values, the source holds several entries; their conditions need not be identical. Identical values can stand only once. About 2,000 (36%) of roughly 5,500 compounds were called active. Inconclusive results (about 18%) are left out. Cut-off read from the data, not from the text of the source: active = normalized growth mostly below about 0.91 (no sharp cut-off); inconclusive = no clear call, values can overlap the other calls; inactive = mostly above about 0.92. The list shows a part of the results.
Assay: chemical genetic growth profiling, strain panel (AID 1159580);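 note: tested at 20 µM; growth read once vehicle control cultures reached saturation at 30 °C; 1 = growth at the plate median or of vehicle wells; lower values mean less growth of the strain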
Conditions: S. cerevisiae deletion strains, growth OD

Measured: normalized growth

Nc1ncn([C@@H]2O[C@H](CO)[C@@H](O)[C@H]2O)c(=O)n1
inactive: locus YAL021C, strain ccr4, active compounds read low 1.01 | locus YAL026C, strain drs2, active compounds read low 0.998 | locus YAL030W, strain snc1, active compounds read low 0.996 | locus YBL061C, strain skt5, active compounds read low 0.987 | locus YBR009C, strain hhf1, active compounds read low 0.992 | locus YBR021W, strain FUR4, active compounds read low 0.999 | locus YBR023C, strain chs3, active compounds read low 1 | locus YBR171W, strain sec66, active compounds read low 0.962 | locus YBR229C, strain ROT2, active compounds read low 1.01 | locus YBR231C, strain swc5, active compounds read low 0.973 | locus YBR279W, strain paf1, active compounds read low 0.995 | locus YCL011C, strain gbp2, active compounds read low 1.01 | locus YCL016C, strain dcc1, active compounds read low 0.987 | locus YCL029C, strain bik1, active compounds read low 1 | locus YCL061C, strain MRC1, active compounds read low 0.989 | locus YCL069W, strain vba3, active compounds read low 0.979 | locus YCR088W, strain abp1, active compounds read low 0.996 | locus YDL005C, strain med2, active compounds read low 0.972 | locus YDL035C, strain GPR1, active compounds read low 1.02 | locus YDL040C, strain nat1, active compounds read low 0.981 | locus YDL074C, strain BRE1, active compounds read low 1.03 | locus YDL101C, strain DUN1, active compounds read low 1.01 | locus YDL134C, strain PPH21, active compounds read low 1.01 | locus YDL185W, strain tfp1, active compounds read low 0.99 | locus YDL192W, strain arf1, active compounds read low 0.994 | locus YDR001C, strain nth1, active compounds read low 0.984 | locus YDR069C, strain doa4, active compounds read low 0.976 | locus YDR101C, strain arx1, active compounds read low 0.996 | locus YDR137W, strain rgp1, active compounds read low 1 | locus YDR159W, strain sac3, active compounds read low 1 | locus YDR162C, strain NBP2, active compounds read low 1.01 | locus YDR195W, strain ref2 0.91 | locus YDR297W, strain sur2, active compounds read low 0.993 | locus YDR318W, strain mcm21, active compounds read low 0.999 | locus YDR334W, strain swr1, active compounds read low 0.989 | locus YDR335W, strain msn5, active compounds read low 0.98 | locus YDR388W, active compounds read low 0.997 | locus YDR392W, strain spt3, active compounds read low 1.02 | locus YDR502C, strain sam2, active compounds read low 1.01 | locus YEL003W, strain gim4, active compounds read low 0.982 | locus YEL037C, strain rad23, active compounds read low 0.992 | locus YEL061C, strain CIN8 (second series), active compounds read low 0.986 | locus YEL061C, strain CIN8, active compounds read low 1.01 | locus YER015W, strain faa2, active compounds read low 0.99 | locus YER016W, strain bim1, active compounds read low 1.01 | locus YER110C, active compounds read low 1.01 | locus YER111C, strain swi4, active compounds read low 0.959 | locus YER155C, strain BEM2 (second series), active compounds read low 0.978 | locus YER155C, strain BEM2, active compounds read low 1.01 | locus YER167W, strain BCK2, active compounds read low 0.996 | locus YFR010W, strain ubp6, active compounds read low 0.983 | locus YGL078C, strain dbp3, active compounds read low 0.992 | locus YGL086W, strain mad1, active compounds read low 1 | locus YGL167C, strain pmr1, active compounds read low 0.987 | locus YGL173C, strain kem1, active compounds read low 0.971 | locus YGL227W, strain vid30, active compounds read low 0.983 | locus YGL240W, strain doc1, active compounds read low 0.951 | locus YGL248W, strain PDE1, active compounds read low 1.02 | locus YGL253W, strain hxk2, active compounds read low 0.989 | locus YGR078C, strain PAC10, active compounds read low 1.03 | locus YGR135W, strain pre9, active compounds read low 0.99 | locus YGR229C, strain SMI1, active compounds read low 1.02 | locus YGR252W, strain gcn5, active compounds read low 0.962 | locus YHR013C, strain ard1, active compounds read low 0.979 | locus YHR027C, strain rpn1, active compounds read low 0.994 | locus YHR030C, strain SLT2, active compounds read low 1.01 and 0.98 | locus YHR079C, strain IRE1 (second series), active compounds read low 0.989 | locus YHR079C, strain IRE1, active compounds read low 0.997 | locus YHR094C, strain hxt1, active compounds read low 0.987 | locus YHR129C, strain ARP1, active compounds read low 1.01 | locus YHR142W, strain chs7, active compounds read low 0.974 | locus YHR200W, strain rpn10, active compounds read low 0.993 | locus YIL066C, strain RNR3, active compounds read low 1.02 | locus YIL073C, strain SPO22, active compounds read low 0.973 | locus YIL125W, strain kgd1, active compounds read low 0.997 | locus YIR030C, strain dcg1, active compounds read low 1 | locus YJL092W, strain hpr5, active compounds read low 0.984 | locus YJL095W, strain BCK1 (second series), active compounds read low 0.972 | locus YJL095W, strain BCK1, active compounds read low 1.03 and 0.98 | locus YJL115W, strain asf1, active compounds read low 0.97 | locus YJL129C, strain trk1, active compounds read low 0.966 | locus YJL134W, strain LCB3, active compounds read low 1 | locus YJL154C, strain vps35, active compounds read low 0.981 | locus YJL164C, strain tpk1, active compounds read low 0.996 | locus YJL166W, strain qcr8, active compounds read low 0.973 | locus YJL168C, strain set2, active compounds read low 0.995 | locus YJL187C, strain SWE1 (second series), active compounds read low 1.03 | locus YJL187C, strain SWE1, active compounds read low 0.983 | locus YJR043C, strain POL32, active compounds read low 1.01
